40 molecules from the supplement of paper PMC13380429 can be followed below.

A number with no mark means an inactive call.

The assay has as its system Vero E6 infected with SARS-CoV-2. Kind of assay: inhibition of SARS-CoV-2 cytopathic effect; higher = more antiviral protection, active = above 15. To be noted: 1 nM; 48 h. Background: Protection from cytopathic effect is a common read-out in antiviral testing.
`C[C@@H]1Cc2c([nH]c3ccccc23)[C@@H](c2c(F)cc(/C=C/C(=O)O)cc2F)N1CC(C)(C)F`: the “inhibition of SARS-CoV-2 cytopathic effect” value (“inhibition” for short) was 0.69%.
Turning to `NS(=O)(=O)c1cc2c(cc1Cl)N=CNS2(=O)=O` [chlorothiazide], the “inhibition” value is 0.29%.
The value for `CC(C)[C@H]1c2ccc(F)cc2CC[C@@]1(CCN(C)CCCc1nc2ccccc2[nH]1)OC(=O)C1CC1` was 1.78%; that for `CCCCc1ccc2[nH]c(NC(=O)OC)nc2c1` [parbendazole] was 0.24%.
As for `CC[C@@H](CO)NC(=O)[C@@H]1C=C2c3cccc4[nH]cc(c34)C[C@H]2N(C)C1` [methylergometrine], the “inhibition” value was -0.77%.
The figure for `CC(C)N[C@H]1CCn2c(=O)[nH]c3cccc(c32)[C@@H]1O` [zilpaterol] is 0.575%.
The value for `CCOC(=O)Nc1nc2ccccc2[nH]1` [lobendazole] was -9.74%; that for `CN(C)c1ccccc1CN1CCCN(Cc2ccccc2N(C)C)C1c1ccncc1` was 0.09%.
The value for `CN1C(=O)N(C)C2C1N(C)C(=O)N2C` (stereo not given) [mebicar] was -5.8%; that for `CC(=O)Oc1ccccc1C(=O)O` [aspirin] was -5.74%; that for `Cc1c(C(=O)NN2CCCCC2)nn(-c2ccc(Cl)cc2Cl)c1-c1ccc(Cl)cc1` [rimonabant] was -1.86%.
As to `CS(=O)(=O)Nc1ccc([N+](=O)[O-])cc1Oc1ccccc1` [nimesulide], the “inhibition” value is 0.43%.
Take `O=c1nc2ccccc2c2n1CC(CN1CCN(c3ccccc3)CC1)N2` (stereo not given): the “inhibition” value is 3.05%.
The value for `COc1cc(Cc2cnc(N)nc2N)cc(OC)c1OC` [trimethoprim] was -0.11%; that for `CN1[C@@H]2C[C@@H](O)C[C@H]1[C@@H]1O[C@@H]12` [scopine] was -0.81%.
The figure for `C=CCNc1ncnc2ccc(Br)cc12` is 2.47%; for `COc1ccc2cc(C(C)C(=O)Oc3ccc(C(N)=S)cc3)ccc2c1` (stereo not given) it is -0.75%.
The value for `CN[C@H](CC(C)C)C(=O)N[C@H]1C(=O)N[C@@H](CC(N)=O)C(=O)N[C@H]2C(=O)N[C@H]3C(=O)N[C@H](C(=O)N[C@H](C(=O)O)c4cc(O)cc(O)c4-c4cc3ccc4O)[C@H](O[C@H]3C[C@](C)(N)[C@@H](O)[C@H](C)O3)c3ccc(c(Cl)c3)Oc3cc2cc(c3O[C@@H]2O[C@H](CO)[C@@H](O)[C@H](O)[C@H]2O[C@H]2C[C@](C)(NCc3ccc(-c4ccc(Cl)cc4)cc3)[C@@H](O)[C@H](C)O2)Oc2ccc(cc2Cl)[C@H]1O` [oritavancin] was 2.97%.
On to `N=C(N)c1ccc(/N=N/Nc2ccc(C(=N)N)cc2)cc1` [diminazene-aceturate], for which the “inhibition” value is 0.66%.
With `C=CC[N+]1([C@H]2C[C@H]3[C@@H]4CC[C@H]5C[C@H](O)[C@@H](N6CCOCC6)C[C@]5(C)[C@H]4CC[C@]3(C)[C@H]2OC(C)=O)CCCC1`, the “inhibition” value was -0.55%.
For the molecule `C[C@H]1[C@H](C)CC[C@]2(C(=O)O)CC[C@]3(C)C(=CC[C@@H]4[C@@]5(C)C[C@@H](O)[C@H](O)[C@@](C)(CO)[C@@H]5CC[C@]43C)[C@H]12` [asiatic-acid], the “inhibition” value was -2.75%.
The value for `Nn1cnc2cc3ccccc3cc2c1=O` [centazolone] was -0.59%; that for `Cc1cc(C(=O)O)sc1C(N)C(=O)O` (stereo not given) was 0.31%; that for `NC(=O)C(c1ccccc1)(c1ccc(F)cc1)c1ccc(F)cc1` [senicapoc] was -2.77%.
Take `CCOc1c2c(c(OCC)c3ccccc13)C(=O)N(c1ccc(CC(=O)NS(=O)(=O)c3ccccc3)cc1)C2`: the “inhibition” value is 2.87%.
The figure for `COc1c(O)cc2c(c1O)[C@@H]1O[C@H](CO)[C@@H](O)[C@H](O)[C@H]1OC2=O` [bergenin] is -3.29%; for `O=C(O)c1cc(/N=N/c2ccc(O)c(C(=O)O)c2)ccc1O` [olsalazine] it is 1.15%; for `O=C(Cc1ccc(-c2ccccc2)cc1)Nc1ccccn1` [difenpiramide] it is 2.42%.
In the case of `Nc1nc(N)c(N=O)c(OCC2CCCCC2)n1`, the “inhibition” value is -3.27%.
The figure for `CC(C)N(CC[C@H](c1ccccc1)c1cc(CO)ccc1O)C(C)C` [5-hydroxymethyl-tolterodine] is -1.98%; for `CCn1c(=O)c2c(nc(/C=C/c3ccc(OC)c(OC)c3)n2C)n(CC)c1=O` [istradefylline] it is 1.05%; for `Cc1cccc(N(C)C(=S)Oc2ccc3ccccc3c2)c1` [tolnaftate] it is -0.91%.
Regarding `CCOC(=O)c1ccc(NC2CCCCC2)c(N)c1` [ferrostatin-1], the “inhibition” value is 0.05%.
With `COc1cccc(C=NCCN=Cc2cccc(OC)c2[O-])c1[O-].[Cl-].[Mn+3]`, the “inhibition” value was 2.33%.
The value for `COc1ccc(-c2oc3cc(OC)ccc3c2C(=O)c2ccc(C#N)cc2)cc1` was -2.41%.
The value for `CC1(C)S[C@@H]2[C@H](NC(=O)COc3ccccc3)C(=O)N2[C@H]1C(=O)O` [penicillin-v-potassium] was -0.76%; that for `O=C(O)c1cccnc1C(=O)O` [quinolinic-acid] was 1.12%; that for `CCOC(=O)c1ccc(OC(=O)CCCCCNC(=N)N)cc1` [gabexate] was -0.03%.
In the case of `CCOc1ccc2ccccc2c1C(=O)N[C@@H]1C(=O)N2[C@@H]1SC(C)(C)[C@@H]2C(=O)O` [nafcillin], the “inhibition” value was -2.44%.
With `COc1ccc(CNC(=O)c2sc3nc(C)cc(C)c3c2N)cc1`, the “inhibition” value is 1.68%.
